# Bioassay records deposited in PubChem by National Center for Advancing Translational Sciences (NCATS).
# Most compounds without a hit are left out; they make up all but 2.4% or so of the library.
# WRN helicase inh: qHTS for Inhibitors of WRN Helicase. Bifunctional 3'-5' exonuclease/ATP-dependent helicase WRN (Homo sapiens), Q14191. WRN helicase unwinding, fluorescent forked duplex, kinetic. Potency, µM (doses to about 114 µM), for inactives: at the highest dose activity change, negative = inhibition, actives largely listed as inhibitors. 360,000 compounds, 0.46% hits. AID 651768, 2012; also: % is scaled to controls: 0 for no effect and ±100 for the full control effect; nearly all actives have a fitted effect of over 55% in size
#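 Kinetic fluorescence helicase assay: unwinding of a quenched forked DNA duplex (100 nM final) with 2 mM ATP final raises red fluorescence (525/598 nm). Compounds sat 15 min at room temperature with 20 nM WRN beforehand.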
# Pol beta inh: qHTS Assay for Inhibitors of DNA Polymerase Beta; P06746; Pol beta primer extension/strand displacement, fluorescence kinetic; Potency, µM (doses to about 114 µM), without a hit: at the top dose activity change, negative = inhibition, hits mostly inhibitors; 340,000 compounds, 1.3% hits; AID 485314, 2010; also: % is scaled to controls: 0 for no effect and ±100 for the full control effect
#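 Reaction started by 50 nM substrate onto compound-treated Pol beta (10 nM, 15 min preincubation, room temperature); plates read at 0 min and 10 min. Normalized concentration-effect data fitted by four-parameter Hill equation.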
# FEN1 inhibitor: qHTS Assay for the Inhibitors of Human Flap endonuclease 1 (FEN1); 390,000 compounds, 0.35% hits; Recombinant FEN1 flap cleavage, fluorescence, 15 min; P39748; Potency, µM (titrated, usually from 114 µM), for the others: top-dose activity change, negative = inhibition, usual class: inhibitors; also: % is scaled to controls: 0 for no effect and ±100 for the full control effect; nearly all actives have a fitted effect of over 65% in size
#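 Quantitative HTS format: each compound was titrated, incubated with 10 nM nuclease for 15 min at room temperature, then challenged with flap substrate at 50 nM final. Signal change over 15 min gave concentration–effect curves.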
# POLH inh: qHTS for Inhibitors of Polymerase Eta; DNA polymerase eta (Homo sapiens), Q9Y253; recombinant Pol eta, fluorescent DNA replication assay; Potency, µM (top dose mostly 114 µM), without a hit: top-dose activity change, negative = inhibition, actives largely listed as inhibitors; 390,000 compounds, 1.2% hits; AID 588591, 2011; also: % is scaled to controls: 0 for no effect and ±100 for the full control effect
#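 Fluorescent replication assay: 50 nM final substrate added after a 15 min room-temperature compound preincubation with 10 nM enzyme. Signal taken at 0 min and again at 10 min.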
# Pol kappa inh: qHTS for Inhibitors of Polymerase Kappa; DNA polymerase kappa (Homo sapiens), Q9UBT6; purified Pol kappa, fluorescent DNA synthesis assay, 10 min; Potency, µM (highest dose often 107 µM), for inactives: top-dose activity, negative = inhibition, actives largely listed as inhibitors; 400,000 compounds, 0.53% hits; AID 588579, 2011; also: % is scaled to controls: 0 for no effect and ±100 for the full control effect
#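 10 nM Pol kappa was preincubated with compounds for 15 min at room temperature. Reaction started with 50 nM (final) substrate. Fluorescence read kinetically at 0 and 10 min.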
# POLI inh: qHTS for Inhibitors of Polymerase Iota | Pol iota fluorescent replication assay, 10 min | Potency, µM (highest dose often 115 µM), without a hit: top-dose activity, negative = inhibition, most hits filed as inhibitors | 390,000 compounds, 1% hits
# Target sequence (Q9UNA4 whole entry, looked up): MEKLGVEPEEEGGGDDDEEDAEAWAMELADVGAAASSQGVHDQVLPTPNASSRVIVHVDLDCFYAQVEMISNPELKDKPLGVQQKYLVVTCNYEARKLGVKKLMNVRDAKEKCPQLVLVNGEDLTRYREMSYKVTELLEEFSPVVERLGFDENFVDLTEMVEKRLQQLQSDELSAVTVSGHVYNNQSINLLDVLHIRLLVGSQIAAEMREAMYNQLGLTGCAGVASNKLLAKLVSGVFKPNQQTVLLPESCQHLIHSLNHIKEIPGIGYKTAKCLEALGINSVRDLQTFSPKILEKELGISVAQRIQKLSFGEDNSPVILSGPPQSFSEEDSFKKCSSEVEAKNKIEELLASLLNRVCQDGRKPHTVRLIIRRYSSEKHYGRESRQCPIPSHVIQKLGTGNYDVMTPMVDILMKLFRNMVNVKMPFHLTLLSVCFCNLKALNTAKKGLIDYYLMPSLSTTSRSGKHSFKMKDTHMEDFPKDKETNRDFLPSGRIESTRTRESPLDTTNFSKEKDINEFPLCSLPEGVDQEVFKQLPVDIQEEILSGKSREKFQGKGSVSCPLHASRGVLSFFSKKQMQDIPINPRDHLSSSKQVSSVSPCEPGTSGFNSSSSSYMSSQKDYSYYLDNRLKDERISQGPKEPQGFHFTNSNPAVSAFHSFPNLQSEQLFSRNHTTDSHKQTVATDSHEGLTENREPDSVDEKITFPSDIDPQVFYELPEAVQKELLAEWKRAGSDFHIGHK
#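 Fluorescent replication assay read twice, at 0 min and 10 min after adding 50 nM (final) substrate. Enzyme (10 nM) and compounds were first incubated 15 min at room temperature; enzyme-free buffer wells were negative controls.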
# * marks the source's active call; other numbers are inactive results; ? = inconclusive; nt = no result given; ! = a repeat was not active; [ ] = remark or other dose. Calls follow the shape of the dose curve; as a rule, active = well fitted curve in the direction sought with a large enough effect; inconclusive = small, poorly fitted or top-dose-only effect, or another doubt; inactive = no such curve, though single readings can be large; an effect the other way counts as inactive or inconclusive. Potency is read from the fitted curve at half-maximal effect.
SMILES,WRN helicase inh,Pol beta inh,FEN1 inhibitor,POLH inh,Pol kappa inh,POLI inh
CCNc1ccc(Br)cc(C(=O)/C=C/c2ccccc2Cl)c1=O,?,nt,-26%,79µM*,?,?
Oc1cc(O)c2c(c1)O[C@H](c1ccc(O)c(O)c1)[C@H](O)C2,-6%,3%,15%,-6%,89µM*!,89µM*
COc1ccc(-c2ccc(C(C)=O)cc2)cc1C1C2C=CCCC2(C)C(=O)N1Cc1ccccc1 (configuration not stated),nt,nt,-7%,nt,-24%,-2%
CSc1nc(NCCOCCO)c2sc3nc(-c4ccco4)c4c(c3c2n1)CCC4,-13%,3.5µM*,2%,-13%,-1%,12%
N#CC1=C2SCN(Cc3ccccc3)CN2C(=O)CC1c1cccs1 (configuration not stated),0%,?,?,-21%,-44%,?
CC/C=C\[C@H](O)[C@H](O)C1=C(C)C(=O)[C@]2(O1)C(=O)N[C@@](OC)(C(=O)c1ccccc1)C2O (some centres not stated),0%,35µM*,0%,1%,?,?
N=c1c(C(=O)NCc2ccco2)cc2c(=O)n3ccccc3nc2n1CCc1ccccc1,-13%,32µM*,-23%,?,-27%,?
O=C(Nc1ncnc2sc3c(c12)CCCCC3)c1ccco1,2%,7%,4%,22µM*,-8%,-4%
CCN(N=O)c1ccc(/C=C/c2ccnc3ccccc23)cc1,nt,nt,2%,nt,-2%,24%
OC(Cc1ccc2ccccc2n1)c1c(Cl)cccc1Cl (configuration not stated),nt,nt,12%,nt,7%,18%
CC1CC=CC2C1C(=O)N(Cc1ccccc1)C2c1ccc(F)c(/C=C/c2ccccc2)c1 (configuration not stated),nt,nt,-1%,nt,-22%,-2%
COC(=O)c1ccc(COc2ccccc2/C=N/Nc2cccc(C(=O)O)c2)cc1,-17%,-3%,11%,79µM*,?,?
CC(C)[C@@H]1CC[C@@H](C)C[C@@H]1P(=O)(c1ccccc1)c1ccccc1,nt,nt,?,nt,5%[60.1 µM],nt
COc1ccc(-n2c(-c3ccc(Cl)cc3Cl)n[nH]c2=S)c(OC)c1,79µM*,49%,-12%,-19%,0%,57%
Cc1cc2c(cc1C)N[C@]1(C[C@H]3CCCC(=O)N4CC[C@@H](C1)[C@@H]34)C(=NC1CCCCC1)N2,nt,nt,-4%,nt,4%,8%
O=C(Nc1ccc(F)cc1)Nc1ccc2snnc2c1,nt,9%,-5%,-14%,-8%,8%
CC(C)(C)c1ccc(C2Sc3ccccc3NC3=C2C(=O)c2ccccc23)cc1 (configuration not stated),nt,1%,-12%,-19%,-6%,-9%
COc1ccc(CNC(=O)CCc2c(C)c3cc4c(C)c(C)oc4cc3oc2=O)cc1OC,nt,1.6µM*,-13%,-17%,-18%,-16%
Cc1ccc(C)c(NC(=O)CSc2cn(CC(=O)N3CCCC3)c3ccccc23)c1,nt,4%,-11%,-14%,-1%,20%
Cc1ccc(NCN2C(=O)C3C4C=CC(C4)C3C2=O)cc1 (configuration not stated),1%,17%,9%,-6%,-3%,2%
CCC1CCCCN1Cc1nc2c(c(=O)n(C)c(=O)n2C)n1Cc1c(F)cccc1Cl (configuration not stated),nt,nt,-4%,nt,-2%,15%
Cc1ccc(NC(=O)c2ccc(CNS(=O)(=O)c3ccc4c(c3)C(C)(C)C(=O)N4C)cc2)cc1F,nt,1%,10%,-19%,-19%,19%
CCOc1ccc(NC(=O)CCS(=O)(=O)c2ccc(Br)s2)cc1,nt,28µM*,-4%,?,-28%,8%
O=S(=O)(Nc1nccs1)c1cc(Cl)ccc1Cl,-12%[57.1 µM],-2%,3%,25µM*,0%,?
CCOC(=O)C1=C(C)N=c2s/c(=C/c3ccco3)c(=O)n2C1c1cccc(OC)c1 (configuration not stated),-23%,32µM*,8%,?,-27%,?
SMILES,WRN helicase inh,Pol beta inh,FEN1 inhibitor,POLH inh,Pol kappa inh,POLI inh
Cn1nnc(NC(=S)NC(=O)/C=C/c2ccco2)n1,?,?,?,18µM*,?,?
O=C(/C=C/c1ccco1)NC(=S)Nc1cccc(-c2nc3ccccc3s2)c1,-25%,nt,-14%,?,-23%,?
O=C(NCc1cccc(CNC(=O)c2ccco2)c1)c1ccco1,-1%,4%,-7%,1%,-11%,21%
Cc1ccc(NC(=O)C2CCCN2C(=O)OCc2ccccc2)cc1F (configuration not stated),2%[11.6 µM],30%,-24%,-9%,79µM*,?
Cc1cc[n+](C2CCCCC2)c2ccccc12,nt,nt,3%,nt,-12%,-2%
Cn1c(=O)c2[nH]c(SCCN3CCOCC3)nc2n(C)c1=S,-35%,nt,10%,7%,-18%,18µM*
Cc1ccc(-c2nc3s/c(=C\c4ccco4)c(=O)n3n2)cc1,-15%[57.1 µM],28µM*,-5%,89µM*,-42%,25µM*
COc1cc(NC(=O)c2ccc3c(SCC(=O)O)c4c(nc3c2)CCCC4)cc(OC)c1OC,-16%,?,-26%,-7%,?,?
O=C(NC1CCCCC1)c1cc(-c2ccco2)on1,-8%,-2%,-3%,-8%,-3%,11%
Cc1ccc(-n2nc3c(N4CCC(C(=O)NCc5ccc(C)o5)CC4)nnc(C)c3c2C)cc1,96%,0.4µM*,?,-17%,7%,?
O=[N+]([O-])c1cc(-c2csc(NCCc3nc4cc(C(F)(F)F)ccc4n3CCCO)n2)ccc1Cl,-3%,nt,-2%,?,-1%,13µM*
CCc1cccc(NC(=O)CCc2nc3sc4c(c3c(=O)[nH]2)CCCC4)c1,-10%[11.6 µM],nt,3%,32µM*,?,18µM*
COc1ccc(S(=O)(=O)c2nnn(-c3cc(Cl)c(OC)cc3OC)c2C)cc1,nt,0%,-1%,89µM*,-12%,?
Cc1ccc(NC(=O)Cn2cc(C(=O)c3ccco3)c3ccccc32)cc1,nt,11µM*,18%,-5%,-3%[60.1 µM],79µM*
Cc1ccc(-c2nnc3ccccc3c2C(=O)Nc2ccc(C)c(F)c2)cc1,nt,16%,-3%,-2%,17%,2%
CCCc1nc2sc3c(SCC(=O)NCc4ccco4)ncnc3c2c2c1CCC2,40µM*,10µM*,?,14µM*,28µM*,?
CC(C)(C)c1nnc2sc(SC/C(O)=C(\C#N)c3nc4ccccc4[nH]3)nn2c1=O,?,-21%,4%,20µM*,-17%,-26%
Cc1ccc(NC(=O)CCS(=O)(=O)c2ccc(Br)s2)cc1,6%,2%,-2%,-13%,-7%,158%
Cc1ccc(/C=c2\sc3nc(-c4ccccc4Br)nn3c2=O)o1,?,14µM*,?,10µM*,20µM*,?
